Among all 64,000 compounds or so, about 2,200 (3.4%) were called active. The list comes from a sample in which actives are over-represented; it also holds similar structures and randomly drawn compounds. A number with no mark means an inactive call.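 Rule for the calls: active = calcium fluorescence response, raw or row-and-column corrected B-score, differing from the plate sample mean either way at a set confidence level, mostly lower; inactive = the rest.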

The results in this text go back to PubChem BioAssay AID628 (Vanderbilt High Throughput Screening Facility, 2007).

Sequence of Muscarinic acetylcholine receptor M1 (Rattus norvegicus) (P08482 whole entry, looked up): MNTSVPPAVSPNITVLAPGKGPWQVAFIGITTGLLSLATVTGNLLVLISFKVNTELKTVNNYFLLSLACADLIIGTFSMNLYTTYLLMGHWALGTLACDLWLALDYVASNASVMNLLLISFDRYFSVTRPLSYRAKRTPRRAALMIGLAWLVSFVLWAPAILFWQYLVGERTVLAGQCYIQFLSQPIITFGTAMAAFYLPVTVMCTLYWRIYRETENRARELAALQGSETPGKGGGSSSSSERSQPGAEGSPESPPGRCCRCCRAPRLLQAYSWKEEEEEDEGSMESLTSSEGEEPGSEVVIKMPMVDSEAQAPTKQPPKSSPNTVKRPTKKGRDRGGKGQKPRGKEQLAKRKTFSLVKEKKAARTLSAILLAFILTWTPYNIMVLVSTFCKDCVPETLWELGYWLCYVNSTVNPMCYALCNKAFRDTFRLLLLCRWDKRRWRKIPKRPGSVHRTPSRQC

The assay concerns the target Muscarinic acetylcholine receptor M1 (Rattus norvegicus) (UniProt P08482). The experiment in a line: blocks the rat M1 muscarinic receptor response to acetylcholine (AID 628). As to conditions: CHO-M1 cells, Fluo-4 calcium, ACh EC80 antagonist mode; at 10 µM; stronger effect = lower value.
In the case of `CCN1C(=O)c2cccc3c(N)ccc1c23`, the B-score is -0.102.

Turning to `CC(=O)c1c(N2CCOCC2)nc(=S)n(-c2cc(C)ccc2C)c1C`, the B-score was -0.429.

As to `O=C(CC(NCCN1CCOCC1)C(=O)O)Nc1cccc(Cl)c1` (configuration not stated), the B-score is -0.31.

Regarding `CCOC(=O)c1c(C2CC2)csc1NC(=O)CSCc1c(C)noc1C`, the B-score was -0.892.

`CCOc1cccc(-c2nn3c(-c4ccccn4)nnc3s2)c1`: the B-score is -0.924.

As for `O=C(CN(c1ccc2c(c1)OCCO2)S(=O)(=O)c1ccccc1)Nc1ccc2c(c1)OCO2`, the B-score is 0.461.

For the compound `Cc1nc(SCC(=O)Nc2cc(C)on2)c2c3c(sc2n1)CCCC3`, the B-score was -0.235.

Turning to `Cn1c(=O)[nH]c(=O)c2c1nc(CN1CCN(c3ccccc3F)CC1)n2CCc1ccccc1`, the B-score is -0.0585.

With `CC(=O)C1=C(O)C(=O)N(c2ccc(S(N)(=O)=O)cc2)C1c1ccccc1F` (configuration not stated), the B-score was -0.56.

As for `CC(=O)Nc1cccc(NC(=O)c2c(-c3ccccc3)noc2C)c1`, the B-score was 0.424.

As for `CC(=O)N1C(=O)C2(Nc3ccccc3N2)c2ccccc21`, the B-score was -0.00551.

Consider `Cc1ccc(C)c(N(CC(=O)NCc2ccco2)C(=O)CCC(=O)Nc2ccccn2)c1`, for which the B-score was 0.211.

Consider `COc1ccc(Cl)cc1NC(=O)c1oc(C)nc1C`, for which the B-score is -0.215.

`COc1ccccc1Cc1nc(-c2ccc(C)cc2)no1`: the B-score was 0.115.

For `C=CCNC(=O)C12CC3CC(C1)CC(C(=O)NCC=C)(C3)C2`, the B-score is 0.561.

`COc1ccccc1N=C1SC(C)CN1C(=O)C1CCC1` (configuration not stated): the B-score is 0.0033.

Take `COc1ccc(CSc2nc(N3CCOCC3)c3c(c2C#N)CC(C)(C)OC3)cc1`: the B-score was 0.045.

Turning to `C=CCSc1nc2ccccc2[nH]1`, the B-score was -3.2 (active).

In the case of `CC[C@]1(O)C[C@@H]2CN(CCc3c([nH]c4ccccc34)[C@@](C(=O)OC)(c3cc4c(cc3OC)N(C)[C@H]3[C@@](O)(C(=O)OC)[C@H](OC(C)=O)[C@]5(CC)C=CCN6CC[C@]43[C@@H]65)C2)C1`, the B-score was -0.431.

Consider `CC(C)(C)c1cc(CN2CCN(CCC#N)CC2)cc(C(C)(C)C)c1O`, for which the B-score is -3.57 (active).

As for `CCCc1[nH]nc2c1C(c1ccc(Br)s1)C(C#N)=C(N)O2` (configuration not stated), the B-score is 0.255.

For `Cc1nc2ccccc2c2oc(C(=O)NCCCN3CCC(C)CC3)cc12`, the B-score was -6.51 (active).

Regarding `OC(COc1ccc2ccccc2c1)CN1CCOCC1` (configuration not stated), the B-score is -0.165.

In the case of `COc1cccc2sc(Nc3nc(C)c(C(C)=O)s3)nc12`, the B-score is -5.09 (active).

In the case of `CCCCCC(=O)Nc1ccc2oc(-c3ccncc3)nc2c1`, the B-score was 0.442.

Turning to `CCCc1[nH]nc2c1C(c1ccc(OC)c(Cn3nc(C)c(Br)c3C)c1)C(C#N)=C(N)O2` (configuration not stated), the B-score was -0.527.

For the compound `CCN(CC)C(=O)CCC(=O)Nc1ccc(C(=O)OC)cc1`, the B-score is -0.0517.

Take `COC(=O)c1cn(-c2ccccc2)nc1-c1cccnc1`: the B-score is -0.00204.

Take `CCN1C(=O)/C(=C\N2CCN(c3ccccc3)CC2)SC1=S`: the B-score is 0.399.

`C1=C(N2CCOCC2)/C(=C/c2nc3ccccc3[nH]2)CC1`: the B-score was 0.998.

Regarding `Cn1c(=O)c2c(nc(Br)n2CCSc2nc3ccccc3o2)n(C)c1=O`, the B-score is 0.536.

For the compound `COc1cc(OC)c(C(=O)NC2CCCCCC2)cc1OC`, the B-score was -1.64.

In the case of `CCc1ccc(N2CC(C(=O)NC3=NCCS3)CC2=O)cc1` (configuration not stated), the B-score is -0.382.

As to `CCOC(=O)c1c(C)[nH]c(C(=O)NCc2ccccc2OC)c1C`, the B-score is -0.312.

`COc1ccc(S(=O)(=O)Nc2ccc(S(=O)(=O)N3CCCCC3)cc2)cc1OC`: the B-score is 0.8.

Take `CCOC(=O)C1CCCN(Cc2nc(N)nc(Nc3ccc(C)cc3)n2)C1` (configuration not stated): the B-score was -0.238.

As for `O=C(CS(=O)(=O)c1cn(Cc2ccc(Cl)cc2)c2ccccc12)N1CCOCC1`, the B-score is 0.274.

As for `Fc1ccc2[nH]c3c(N4CCSCC4)ncnc3c2c1`, the B-score was -2.69 (active).

As to `Clc1ccc(Nc2nc(-c3cccs3)cs2)nc1`, the B-score was -1.85.

Regarding `CCOC(=O)CSc1nnc(NC(=O)c2cccc(S(=O)(=O)N3CCCCC3)c2)s1`, the B-score was -1.2.

As to `Cc1cc2c(cc1C)NC(c1ccccn1)C1=C(CC(C)(C)CC1=O)N2` (configuration not stated), the B-score is 2.52 (active).

Take `O=C(c1cn(-c2ccccc2)nc1-c1cccnc1)N1CCCCC1`: the B-score was 0.615.

For `CCn1c(SCC(=O)Nc2cc(C)c(Cl)cc2OC)nnc1-c1ccco1`, the B-score was 0.0151.

`O=C(NCCc1ccc2c(c1)OCCO2)c1cc2ccccc2o1`: the B-score was -3.3 (active).

Take `O=C(c1ccccc1)N1CCN(C(=O)N2CCCCC2)CC1`: the B-score is -0.168.

Regarding `CC(=O)Nc1ccc(-c2cn3cccnc3n2)cc1`, the B-score was -0.0342.

As for `Cc1ccc(-n2ncc3c(N4CCN(c5ccc(F)cc5)CC4)ncnc32)c(C)c1`, the B-score is -0.0379.

Consider `O=C(NCCCCO)C(F)(F)C(F)(F)C(F)(F)C(=O)NCCCCO`, for which the B-score was 0.234.

Regarding `N#Cc1c2c(c(N3CCN(CCO)CC3)n3c1nc1ccccc13)CCCC2`, the B-score is -0.206.

As to `COc1cc(OC)c(C(=O)NC2CC(C)(C)NC(C)(C)C2)cc1OC`, the B-score is -2.14 (active).

In the case of `COc1ccc(CNC(=O)c2cc3c(=O)n4ccccc4nc3n(CC3CCCO3)c2=N)cc1` (configuration not stated), the B-score is -1.29.

On to `c1ccc2[nH]c(-c3nc4ccccc4[nH]3)nc2c1`, for which the B-score was 0.625.

In the case of `O=C1CCCN1CCCNc1ncnc2c1[nH]c1ccccc12`, the B-score was -0.26.

Turning to `CC(C)(C)NC(=O)C(c1ccco1)N(Cc1ccc2c(c1)OCO2)C(=O)Cn1nnc2ccccc21` (configuration not stated), the B-score is -0.446.

For `Cc1ccccc1Cn1c(=O)[nH]c2ccccc21`, the B-score is -1.7.

For the compound `CCCN(CCC)CCNC(=O)c1cc2c(C)nc3ccccc3c2o1`, the B-score was 0.00891.

Turning to `CCOC(=O)c1c(NC(=O)CSc2nnc(C)c(=O)[nH]2)sc2c1CCC2`, the B-score was 0.293.

For the compound `OC1CN=C2Sc3ccccc3N2C1` (configuration not stated), the B-score was -0.000781.

For the compound `CC(C)(C)n1nnnc1C(c1cccs1)N(Cc1cccnc1)CC1CCCO1` (configuration not stated), the B-score was -5.58 (active).

Turning to `O=C(O)c1cc(S(=O)(=O)N2CCCCCC2)c(Cl)cc1Cl`, the B-score is -0.939.

Turning to `O=C(c1ccc(S(=O)(=O)N2CCOCC2)cc1)N1CCN(c2ccccc2)CC1`, the B-score is -2.93 (active).

In the case of `CC(C[N+](C)(C)C)OC(N)=O` (configuration not stated), the B-score is -15 (active).
